Measured values reported in PubChem BioAssay (NCI).
This is part of a sample that, as a whole, favours compounds with a hit. Of some 83,000 tested, about 20% had one in any assay.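 96-well plates, one dose, 48 hours. Percent growth reported; active if below 10.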 Active and inactive are the calls of the source.

Assays:
Test in all cases: NCI-60 one-dose screen, 48 h (100 = growth as untreated, 0 = no growth, -100 = all killed)
Conditions in all cases: 10 µM unless noted
[1] = tested on: HCT-15 colon
[2] = tested on: HT29 colon
[3] = tested on: SNB-75 CNS
[4] = tested on: SNB-19 CNS
[5] = tested on: U251 CNS
[6] = tested on: PC-3 prostate
[7] = tested on: SK-MEL-5 melanoma
[8] = tested on: UACC-62 melanoma
[9] = tested on: LOX IMVI melanoma
[10] = tested on: SK-MEL-28 melanoma
[11] = tested on: SK-MEL-2 melanoma
[12] = tested on: EKVX NSCLC
[13] = tested on: SN12C renal
[14] = tested on: UO-31 renal
[15] = tested on: TK-10 renal
[16] = tested on: ACHN renal
[17] = tested on: CAKI-1 renal
[18] = tested on: CCRF-CEM leukemia
[19] = tested on: MOLT-4 leukemia
[20] = tested on: A498 renal

Measured: growth

CCN1C(=O)N(CC)C2NNC(Sc3c(C(=O)O)c4ccccc4n(CC(C)C)c3=O)=NC21 (centres undefined)
inactive: [3] 34.4% | [4] 17% | [5] 10.7% | [6] 29.9% | [8] 14.7% | [9] 16.5% | [10] 54.4% | [11] 18.5% | [12] 38.5% | [13] 24.3% | [14] 39.5% | [15] 52.7% | [16] 28.7% | [17] 46.1%
active: [1] 7.04% | [2] -8.58% | [7] 2.31% | [18] 7.54% | [19] 6.5%

O=C(NN1C(=O)/C(=C/C=C/c2ccc([N+](=O)[O-])o2)SC1=S)c1ccncc1
active: [1] -78.9% | [2] -67.2% | [3] -38.6% | [4] -96.8% | [5] -91.2% | [6] -63% | [7] -99.5% | [8] -100% | [9] -94% | [10] -88.9% | [11] -79.3% | [12] -92% | [13] -99.9% | [14] -97.2% | [15] -91% | [16] -100% | [17] -100% | [18] -43.9% | [19] -38.8%

N#C/C(=C1/C(=O)Nc2ccccc21)c1nnc(NC(=O)c2ccc(-n3c(=O)[nH]c4ccccc4c3=O)cc2)s1
active: [9] 0.591% | [18] 7.74% | [19] 0.108%
inactive: [1] 14.8% | [2] 26.9% | [3] 79.5% | [4] 51.1% | [5] 37.5% | [6] 31.8% | [7] 10.3% | [8] 42% | [10] 34.4% | [11] 57.7% | [12] 38.9% | [13] 33.1% | [14] 29.5% | [15] 84.3% | [17] 49.2% | [20] 133%

COc1ccc2nc(NC(=O)c3ccc(N(C)C)cc3)sc2c1
inactive: [1] 59.4% | [2] 100% | [3] 101% | [4] 84.4% | [5] 93.5% | [6] 71.3% | [7] 55.7% | [8] 69.9% | [9] 87% | [10] 95% | [11] 88.8% | [12] 63.4% | [13] 85.6% | [14] 46.7% | [15] 115% | [17] 79.6% | [20] 95.6% | [18] 47.7% | [19] 43.1%

Cc1[nH]nc2ccc3nc(-c4cn[nH]c4C(F)(F)F)c4c(c3c12)CCCC4
active: [1] -4.58% | [2] 5.08% | [3] -9.8% | [4] 3.47% | [5] 7.24% | [6] 4.97% | [7] -51.2% | [8] -57.3% | [9] -39.9% | [10] -20.1% | [11] -68.2% | [12] -40.5% | [13] -22.4% | [14] -30.5% | [15] -56.2% | [16] 1.85% | [17] -9.8% | [18] -12.1% | [19] 2.2%

Nc1nnc(-c2cncc(Br)c2)c(-c2c[nH]c3ccc(Cl)cc23)n1
inactive: [1] 55.4% | [2] 106% | [3] 57.2% | [4] 73.1% | [5] 83.9% | [6] 90.5% | [7] 70.4% | [8] 73.7% | [9] 77.3% | [10] 91.2% | [11] 111% | [12] 78.4% | [13] 83.2% | [14] 41.4% | [15] 111% | [16] 66.1% | [17] 59.1% | [18] 52.9% | [19] 54.4%

COc1ccc(NC2=C(I)C(=O)C(C)=C(C)C2=O)cc1
inactive: [1] 64.3% | [2] 101% | [3] 86.3% | [4] 81.2% | [5] 25.9% | [6] 10.2% | [8] 33.3% | [10] 52.6% | [11] 56.9% | [12] 25% | [13] 17% | [14] 46.1% | [15] 155% | [16] 30.4% | [17] 29.1%
active: [7] -44.6% | [9] 2.42% | [18] -11.1% | [19] -6.32%

CN(C)c1nc(NCCNS(=O)(=O)c2ccc(C3=Nc4c(N)nc(N)nc4NC(c4ccc(Cl)cc4)C3)cc2)nc(N2CCOCC2)n1 (centres undefined)
active: [9] -2.54%
inactive: [1] 61% | [2] 30% | [3] 57.9% | [4] 46.6% | [5] 49.5% | [6] 26.4% | [7] 20.1% | [8] 66.6% | [10] 66.4% | [11] 98.5% | [12] 37.6% | [13] 37% | [14] 59.9% | [15] 86.8% | [16] 69.2% | [17] 41.7% | [18] 17.3% | [19] 13.9%

Cc1cn(-c2cc(NC(=O)c3ccc(C)c(-n4cc(-c5cnc6cccnn56)nn4)c3)cc(C(F)(F)F)c2)cn1
active: [2] 7.41%
inactive: [1] 84.8% | [3] 122% | [4] 109% | [5] 44.3% | [6] 102% | [7] 53.9% | [8] 11.3% | [9] 26.8% | [10] 23.5% | [11] 64.9% | [12] 98.9% | [13] 85.9% | [14] 58.2% | [15] 111% | [16] 85.7% | [17] 94.7% | [18] 54.6% | [19] 38.9%

Cn1cc(-c2cc(N)n3nc(-c4c[nH]c5ccccc45)cc3n2)c2cc(Br)ccc21
active: [1] -76.6% | [2] -52% | [3] -47.7% | [4] -85.9% | [5] -95.2% | [6] -42.7% | [7] -94.5% | [8] -69.4% | [9] -79.3% | [10] -59.1% | [11] -65.4% | [12] -86.5% | [13] -78.8% | [14] -82.3% | [15] -94.6% | [16] -87.7% | [17] -87.3% | [18] -22.9% | [19] 7.68%

COc1ccc(C(=O)/C=C/c2ccc3c(c2)OCCO3)cc1S(N)(=O)=O
inactive: [1] 41.9% | [2] 33.4% | [3] 82.5% | [4] 51.4% | [5] 12.2% | [6] 103% | [7] 99.8% | [8] 87.9% | [9] 23.7% | [10] 101% | [11] 114% | [12] 84.8% | [13] 68.6% | [14] 48.5% | [15] 95.6% | [17] 85.6% | [20] 109% | [18] 91% | [19] 37.4%

CC(C)(C)OC(=O)N1CCC2(CC1)Oc1ccccc1[C@H]1CC(c3ccc(Br)cc3)=NN12
inactive: [1] 59.1% | [2] 96.7% | [3] 72.8% | [4] 78% | [5] 82.8% | [6] 66.6% | [7] 76.2% | [8] 41.3% | [9] 54.2% | [10] 113% | [11] 71.9% | [12] 56.6% | [13] 71.2% | [14] 43% | [15] 131% | [17] 41.1% | [20] 98.7% | [18] 58.2% | [19] 47%

Cc1ccc(C(=O)Nc2cc(-c3ccccc3)cc(C(F)(F)F)c2)cc1C#Cc1cnc2cccnn12
inactive: [1] 57.7% | [2] 34.8% | [3] 112% | [4] 92.3% | [5] 74.9% | [6] 65.8% | [7] 26% | [8] 46.1% | [9] 39.4% | [10] 52.9% | [11] 58.7% | [12] 63% | [13] 65.9% | [14] 56.5% | [15] 79.3% | [17] 70.4% | [20] 133% | [18] 38.1% | [19] 35.5%

COc1c(B(O)O)cccc1-c1nc2ccc3cn[nH]c3c2c2c1CCCC2
inactive: [1] 54.9% | [2] 85.8% | [4] 54.9% | [5] 48.1% | [6] 60% | [7] 53.4% | [8] 52.1% | [9] 41.3% | [10] 86.6% | [11] 108% | [12] 49.3% | [13] 50.6% | [14] 23.6% | [15] 12% | [18] 39.6% | [19] 47.7%
active: [3] -17.7% | [17] -11.3% | [20] -2.36%

COc1ccc2c(c1)C(Sc1ccc(F)cc1)c1c(nc(N)c(C#N)c1N)O2 (centres undefined)
inactive: [1] 80.6% | [2] 94.3% | [3] 66.5% | [4] 79.7% | [5] 82% | [6] 55.1% | [7] 91.2% | [8] 74.1% | [9] 60.9% | [10] 112% | [11] 97% | [12] 87.1% | [13] 78.5% | [14] 39.8% | [15] 103% | [16] 86.6% | [17] 84.9% | [19] 53.9%
active: [18] 1.67%

COc1ccc(N=Nc2c(N)nn3c(N)c(C#N)c(-c4ccc(F)cc4)nc23)cc1
inactive: [1] 86.1% | [2] 84.6% | [3] 82.4% | [4] 59.5% | [5] 48.7% | [6] 67% | [7] 34.7% | [8] 61.5% | [9] 75.1% | [10] 90.5% | [11] 110% | [12] 72.6% | [13] 61.3% | [14] 50.6% | [15] 66.7% | [17] 58.6% | [20] 155% | [18] 86.7% | [19] 77.6%
